{"source": "PubChem BioAssay", "note": "Unmarked numbers belong to inactive results. No rule for the calls is given here. Where a SMILES comes first, the peptide text is derived from it. The star is where a group is joined. Boc = CC(C)(C)OC(=O)*"}
{"target": "Pantothenate synthetase (Mycobacterium tuberculosis (strain ATCC 25618 / H37Rv)) (UniProt P9WIL5)", "sequence (P9WIL5 whole entry, looked up)": "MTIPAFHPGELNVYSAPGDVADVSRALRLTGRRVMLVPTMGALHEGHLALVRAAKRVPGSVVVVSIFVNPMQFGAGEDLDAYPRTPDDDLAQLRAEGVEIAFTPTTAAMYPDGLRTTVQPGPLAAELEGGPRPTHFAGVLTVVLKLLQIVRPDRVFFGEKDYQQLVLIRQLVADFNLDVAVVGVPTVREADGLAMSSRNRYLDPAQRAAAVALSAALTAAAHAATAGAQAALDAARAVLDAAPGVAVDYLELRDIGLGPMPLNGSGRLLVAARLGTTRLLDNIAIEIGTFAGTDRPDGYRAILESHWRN", "experiment": "Coupled enzyme confirmation of inhibitors against recombinant Mtb PanC (AID 375);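 also: 0% = full reaction with vehicle and 100% = no enzyme background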", "conditions": "coupled enzyme assay; at 10 µM, hits give high values", "units": {"inhibition": "%"}}
{"smiles": "CCCC1O[C@@H]2C[C@H]3[C@@H]4CCC5=CC(=O)C=C[C@]5(C)[C@H]4[C@@H](O)C[C@]3(C)[C@]2(C(=O)CO)O1", "note": "(stereo not given in full)", "inhibition": 4}
{"smiles": "CC(C)Oc1cc2oc(=O)c3c(c2cc1Cl)CCC3", "inhibition": 0}
{"smiles": "CC1CCCC(C)N1C(=O)CSc1nnc(-c2cccs2)o1", "note": "(stereo not given)", "inhibition": 1}
{"smiles": "Cc1noc(C)c1COc1cccc(C(=O)Oc2ccc3c(c2)OCO3)c1", "inhibition": 0}
{"smiles": "COC(=O)C(O)(CC(=O)c1ccc(OC)cc1)C(F)(F)F", "note": "(stereo not given)", "inhibition": 0}
{"smiles": "CCn1cc(C(=O)NCCN(C)CCc2ccccc2)c(=O)c2cc(S(=O)(=O)N(C)C)ccc21", "inhibition": 4}
{"smiles": "CC1CCN(S(=O)(=O)c2ccc3[nH]c(=O)cc(C(=O)O)c3c2)CC1", "inhibition": 0}
{"smiles": "CCC(=O)c1ccc(OCCN2CCOCC2)cc1", "inhibition": 4}
{"smiles": "COc1ccc(OC)c(C(=O)CSc2nnc(-c3ccc(OC)c(OC)c3)o2)c1", "inhibition": 11}
{"smiles": "O=C(Nc1ncnc2sc3c(c12)CCCCC3)c1ccco1", "inhibition": 10}
{"smiles": "Cc1ccc(S(=O)(=O)N(C)CC(=O)NC2CCCC2)cc1", "inhibition": 0}
{"smiles": "Cc1cccc(C2CC(c3ccc(Br)cc3)Nc3nc(N)nn32)c1", "note": "(stereo not given)", "inhibition": 0}
{"smiles": "CC(C)CCN(C)C1CCN(S(=O)(=O)c2ccc(F)cc2)CC1", "inhibition": 0}
{"smiles": "CCC(=O)NC1(C(F)(F)F)C(=O)NC(C)=C1C#N", "note": "(stereo not given)", "inhibition": 6}
{"smiles": "O=C(COc1ccccc1)Nc1ccc(-c2nnc(-c3ccco3)o2)cc1", "inhibition": 2}
{"smiles": "O=C(c1cnsn1)N1CCN(c2ccccn2)CC1", "inhibition": 0}
{"smiles": "O=C1COc2ccc(C(=O)COC(=O)CCc3ccc(S(=O)(=O)N4CCOCC4)cc3)cc2N1", "inhibition": 8}
{"smiles": "Cc1ccc(N=C2NC(=O)CS2)c(C)c1", "inhibition": 0}
{"smiles": "Cc1ccc(S(=O)(=O)N2C(=O)CCC2C(=O)Nc2ccc3c(c2)OCCO3)cc1", "note": "(stereo not given)", "inhibition": 0}
{"smiles": "Cc1nnc2n(-c3ccccc3)c(=O)c3c4c(sc3n12)CCCC4", "inhibition": 2}
{"smiles": "O=C(CN1CCCN(S(=O)(=O)c2ccc(Br)cc2)CC1)Nc1ccc2c(c1)OCO2", "inhibition": 4}
{"smiles": "CN(C)S(=O)(=O)c1ccc(C(=O)N2CCCC2c2nc3ccccc3s2)cc1", "note": "(stereo not given)", "inhibition": 0}
{"smiles": "CC1(C)SC2[C@H](NC(=O)C(NC(=O)N3CCNC3=O)c3ccccc3)C(=O)N2C1C(=O)O", "note": "(stereo not given in full)", "inhibition": 0}
{"smiles": "COc1cc(OC)c(C(=O)Nc2ccc(N(C)C)cc2)cc1OC", "inhibition": 4}
{"smiles": "CCOCC(=O)Nc1ccc(S(=O)(=O)N2CCOCC2)cc1", "inhibition": 0}
{"smiles": "COc1ccccc1NC(=O)c1cc2n(n1)C(C(F)(F)F)CC(c1ccc3c(c1)OCO3)N2", "note": "(stereo not given)", "inhibition": 0}
{"smiles": "Cc1ccc(SCc2[nH]nc3c2C(c2ccc(C)o2)C(C#N)=C(N)O3)cc1", "note": "(stereo not given)", "inhibition": 3}
{"smiles": "O=C(COc1ccc(S(=O)(=O)N2CCCC2)cc1Cl)NC1CC1", "inhibition": 8}
{"smiles": "Cc1cc(C)n(C2=NS(=O)(=O)c3ccccc32)n1", "inhibition": 1}
{"smiles": "O=C(CCC(=O)c1cccs1)NCc1ccccc1", "inhibition": 0}
{"smiles": "O=C(Cc1ccccc1)Nc1ccc(CN2CCOCC2)cc1", "inhibition": 0}
{"smiles": "CCOC(=O)c1sc2ncn(/N=C/N(C)C)c(=O)c2c1C", "inhibition": 8}
{"smiles": "Cn1c(=O)[nH]c(=O)c2c1nc(N1CCCCCC1)n2CCCSc1nc2ccccc2o1", "inhibition": 8}
{"smiles": "O=C(CSc1ncccn1)c1ccccc1Br", "inhibition": 7}
{"smiles": "COc1cccc(NC(=O)Cc2nnc(SCC(=O)c3ccccc3)n2C)c1", "inhibition": 0}
{"smiles": "COc1ccc(-c2cn3c(C)c(C(=O)Nc4cc(NC(C)=O)ccc4OC)sc3n2)cc1", "inhibition": 4}
{"smiles": "CC(C)(C)OC(=O)N1CCCC1C(=O)N1CCCC1C(=O)N1CCCC1C(=O)O", "note": "(stereo not drawn) (Boc-Pro-Pro-Pro-OH; configuration not given here)", "inhibition": 3}
{"smiles": "Cn1c(=O)n(Cc2ccccc2)c(=O)c2c1nc(NCC1CCCO1)n2Cc1ccccc1", "note": "(stereo not given)", "inhibition": 0}
{"smiles": "CC(C)CC(NC(=O)OC(C)(C)C)C(=O)NC(C(=O)N1CCCC1C(N)=O)C(C)C", "note": "(stereo not drawn) (Boc-Leu-Val-Pro-NH2; configuration not given here)", "inhibition": 0}
{"smiles": "Cc1c(C#N)sc2nc(-c3ccccc3)nc(N3CCCC3)c12", "inhibition": 0}
